Experimental data reported in publication PMC12431657, “Discovery and mechanistic insights of dibenzoylmethane as a broad spectrum inhibitor of coronavirus” (PLOS Pathogens, 2025).
Where a name gives a salt, the structure may show the parent alone. Read-outs that look alike come from different tables or passages of the source. In all, about 3,300 compounds went through this assay and about 60 (2%) showed an effect of 50% or more. The entries come from a sample that favours strong results as a whole.

Test system: HCoV-OC43
Set-up: species or system RD; HTS, protection from HCoV-OC43 induced cell death, luminescent cell viability (CellCounting-Lite 2.0), inhibition rate
Conditions: 24 h post infection, 1 h compound pre-incubation, 10 µM, inhibitor

SMILES | OC43 Inhibition rate | OC43 Inhibition rate (OC43 Inhibition rate, 24 h)
CC(=O)O[C@@]12CO[C@@H]1C[C@H](O)[C@@]1(C)C(=O)[C@H](O)C3=C(C)[C@@H](OC(=O)[C@H](O)[C@@H](NC(=O)c4ccccc4)c4ccccc4)C[C@@](O)([C@@H](OC(=O)c4ccccc4)[C@H]21)C3(C)C [10-Deacetyltaxol] | 0.2% | –
CC1(C)CCC[C@]2(C)[C@H]3CCO[C@]3(C)CC[C@@H]12 [Ambroxide] | -0.5% | –
Cn1cnc2c(ncn2[C@@H]2O[C@H](CO)[C@@H](O)[C@H]2O)c1=O [1-Methylinosine] | 0.1% | –
COc1cc([C@H]2Oc3cc([C@H]4Oc5cc(O)cc(O)c5C(=O)[C@@H]4O)ccc3O[C@@H]2CO)ccc1O [Silibinin] | – | 1.4%
O=C(O)c1ccc(=O)oc1 [Coumalic acid] | 10.5% | –
O=C(O)c1ccc(O)cc1 [4-Hydroxybenzoic acid] | 0.1% | –
CCCCCCCCCC(O)CC(=O)O (centres unmarked) [3-Hydroxydodecanoic acid] | -3.9% | –
O=C(CCc1ccc(O)c(O)c1)NCCCNCCCCNCCCNC(=O)CCc1ccc(O)c(O)c1 [Kukoamine A] | 2.2% | –
CC(=O)O[C@@H]1CC[C@@]2(C)[C@@H](CC[C@]3(C)[C@@H]2[C@H](O)C=C2[C@@H]4[C@@H](C)[C@H](C)CC[C@]4(C)CC[C@]23C)[C@@]1(C)C(=O)O [3-O-Acetyl-11-hydroxy-beta-boswellic acid] | 15.2% | –
COc1cc(CNC(=O)CCCC/C=C/C(C)C)ccc1O[C@@H]1O[C@H](CO)[C@@H](O)[C@H](O)[C@H]1O [Capsaicin β-D-glucopyranoside] | 0.3% | –
CC(C)(O)[C@H]1CC[C@@](C)([C@H]2[C@@H](O)C[C@@]3(C)[C@@H]4C[C@H](O)[C@H]5C(C)(C)[C@@H](O)CC[C@@]56C[C@@]46CC[C@]23C)O1 [Cyclogalegenin] | 8.4% | –
CC1=CC(=O)C(C(C)C)CC1 (centres unmarked) [Piperitone] | -0.8% | –
Nc1ncnc2c1ncn2[C@H]1C[C@H](O)[C@@H](CO)O1 [2'-Deoxyadenosine monohydrate] | – | -2.3%
C=C1[C@@H](O)[C@]2(O)OC[C@]34[C@H]2[C@@]2(C)[C@H](O)C(=O)C=C(C)[C@@H]2C[C@H]3OC(=O)[C@H](O)[C@@]14O [Eurycomanone] | 54.5% | –
COc1ccc(-c2oc3c(CC=C(C)C)c(O)cc(O)c3c(=O)c2O)cc1 [Icaritin] | 0.1% | –
O=C(CC(=O)c1ccccc1)c1ccccc1 [DBM, dibenzoylmethane] | 102.9% | –
CC(C)=CCC[C@](C)(O)[C@@H]1CC=C(C)CC1 [Levomenol] | – | -0.7%
C[C@@H](O)CO [(R)-(-)-1,2-Propanediol] | -0.2% | –
COc1ccc(-c2oc3c(CC=C(C)C)c(O)cc(O)c3c(=O)c2O[C@@H]2O[C@@H](C)[C@H](O)[C@@H](O)[C@H]2O[C@@H]2O[C@@H](C)[C@H](O)[C@@H](O)[C@H]2O)cc1 [2''-O-Rhamnosylicariside II] | 0.3% | –

SMILES | OC43 Inhibition rate | OC43 Inhibition rate (OC43 Inhibition rate, 24 h)
CCCCCCCCCC(=O)N[C@@H](Cc1c[nH]c2ccccc12)C(=O)N[C@H](CC(N)=O)C(=O)N[C@@H](CC(=O)O)C(=O)N[C@@H]1C(=O)NCC(=O)N[C@@H](CCCN)C(=O)N[C@@H](CC(=O)O)C(=O)N[C@H](C)C(=O)N[C@@H](CC(=O)O)C(=O)NCC(=O)N[C@H](CO)C(=O)N[C@@H]([C@H](C)CC(=O)O)C(=O)N[C@@H](CC(=O)c2ccccc2N)C(=O)O[C@@H]1C [Daptomycin] | 62.7% | –
O=C(O)c1ccncc1 [Isonicotinic acid] | -0.2% | –
NCCCCNCCCN [Spermidine] | – | -0.8%
CC1(C)[C@H](OC(=O)c2ccccc2)CC[C@]2(C)C3=CC[C@@]4(C)[C@@H]5C[C@](C)(COC(=O)c6ccccc6)CC[C@]5(C)CC[C@]4(C)C3=CC[C@@H]12 [3,29-O-Dibenzoyloxykarounidiol] | -4.4% | –
O=c1c2c3c(ccc2cc2n1CCc1cc4c(cc1-2)OCO4)OCO3 [8-Oxocoptisine] | -0.2% | –
Oc1cc(O)cc(/C=C/c2c(O)cccc2O)c1 [Gnetol] | -1% | –
O=S(=O)(O)CCO [Isethionic acid sodium salt] | -0.5% | –
Nc1ncnc2c1ncn2[C@@H]1C[C@H](CO)[C@@H](O)[C@H]1O [Aristeromycin] | 53.9% | –
COc1ccc(-c2oc3c(CC=C(C)C)c(O[C@@H]4O[C@H](CO)[C@@H](O)[C@H](O)[C@H]4O)cc(O)c3c(=O)c2O[C@@H]2O[C@@H](C)[C@H](O)[C@@H](O)[C@H]2O[C@@H]2OC[C@@H](O)[C@H](O)[C@H]2O)cc1 [Epimedin B] | 1% | –
CC(C)=CCC[C@](C)(O[C@@H]1O[C@H](CO)[C@@H](O)[C@H](O)[C@H]1O)[C@H]1CC[C@]2(C)[C@@H]1[C@H](O)C[C@@H]1[C@@]3(C)CC[C@H](O)C(C)(C)[C@@H]3[C@@H](O[C@@H]3O[C@H](CO)[C@@H](O)[C@H](O)[C@H]3O[C@@H]3OC[C@@H](O)[C@H](O)[C@H]3O)C[C@]12C [Notoginsenoside R1] | 0.5% | –
N[C@H](C(=O)O)[C@@H]1CC(Cl)=NO1 [Acivicin (hydrochloride)] | 61.6% | –
COc1nccc(N)n1 [2-O-Methylcytosine] | 0.2% | –
Nc1ncnc2c1ncn2[C@@H]1O[C@H](CO)C[C@H]1O [Cordycepin] | -0.3% | –
CC(=O)O[C@H]1C[C@@]2(C)[C@@H](C[C@@H](O)[C@H]3[C@@]4(C)CC[C@@H](O)[C@@H](C)[C@@H]4CC[C@@]32C)/C1=C(\CCC=C(C)C)C(=O)O [Fusidic acid (sodium salt)] | 1.2% | –
CC(C)=CCc1cc(-c2coc3cc(O)cc(O)c3c2=O)cc(O)c1O [Glycyrrhisoflavone] | 2.1% | –
CC(C)=CCc1c(O)cc(O)c2c(=O)cc(-c3ccc(O)cc3)oc12 [Licoflavone C] | 7.3% | –
CCC/C=C1\OC(=O)C2=C1CC[C@@H](O)[C@H]2O [Senkyunolide H] | -0.5% | –
O=C(O)[C@H](O)[C@H](O)[C@@H](O)[C@H](O)[C@H](O)CO [NSC 42196] | 3.4% | –
CC(C)(O)[C@@H]1CC[C@](C)([C@H]2[C@@H](O)C[C@@]3(C)[C@@H]4C[C@H](O)[C@H]5C(C)(C)[C@@H](O)CC[C@@]56C[C@@]46CC[C@]23C)O1 [Cycloastragenol] | 0.7% | –

SMILES | OC43 Inhibition rate | OC43 Inhibition rate (OC43 Inhibition rate, 24 h)
O=C(O)C(CO)c1ccccc1 (centres unmarked) [Tropic acid] | 0.5% | –
CCC/C=C1\OC(=O)C2=C1CC[C@H]1[C@H]3C=C4C(=O)O/C(=C\CCC)[C@@]4(CC3)[C@@H]21 [Levistolide A] | 77.4% | –
CC(C)=CCc1c(-c2ccc(O)cc2O)oc2c(CC=C(C)C)c(O)cc(O)c2c1=O [Mulberrin] | 51.7% | –
C[C@@H]1C/C=C/C=C/C=C/C=C/[C@H](O[C@@H]2O[C@H](C)[C@@H](O)[C@H](N)[C@@H]2O)C[C@@H]2O[C@](O)(C[C@@H](O)C[C@H]3O[C@@H]3/C=C/C(=O)O1)C[C@H](O)[C@H]2C(=O)O [Natamycin] | -0.1% | –
C=C1[C@@H](C)[C@H]2[C@H](Cc3ccccc3)NC(=O)[C@]23OC(=O)/C=C/[C@H](O)CCC[C@@H](C)C/C=C/[C@H]3[C@@H]1O [Cytochalasin B] | 63% | –
CCCCC1OC(=O)C2=CCCCC21 (centres unmarked) [Sedanolide] | -0.1% | –
C[C@@H]1[C@H](O)[C@@H](C)/C=C/C=C/C=C/C=C/C=C/C=C/C=C/[C@H](O[C@@H]2O[C@H](C)[C@@H](O)[C@H](N)[C@@H]2O)C[C@@H]2O[C@](O)(C[C@@H](O)C[C@@H](O)[C@H](O)CC[C@@H](O)C[C@@H](O)CC(=O)O[C@H]1C)C[C@H](O)[C@H]2C(=O)O [amphotericin B] | 103.7% | –
CC(=O)N[C@H](C(=O)O)C(C)C [Acetylvaline] | -0.2% | –
C=C1C(=O)O[C@H]2C[C@@H](C)[C@@H]3CCC(=O)[C@@]3(C)[C@@H](OC(C)=O)[C@H]12 [Ergolide] | 10.6% | –
C=C[C@H]1CN2CC[C@@]3(C(=O)Nc4ccccc43)[C@@H]2C[C@@H]1/C(=C\OC)C(=O)OC [Isocorynoxeine] | -0.3% | –
COc1ccc2c(c1OC)CN(C)c1c-2ccc2cc3c(cc12)OCO3 [Dihydrochelerythrine] | 1.4% | –
CC(=O)c1cc2c(CO)cc(O)cc2oc1=O [Armillarisin A] | -0.4% | –
CCC/C=C1\OC(=O)C2=C1CC[C@H](O)[C@H]2O [Senkyunolide I] | -0.4% | –
CC1=CC(=O)[C@@H]2C[C@H]1C2(C)C [Verbenone] | -0.2% | –
COc1ccc2cc3n(c(=O)c2c1OC)CCc1cc2c(cc1-3)OCO2 [Oxyberberine] | 58.7% | –
C=C1C[C@@]23CC[C@H]4[C@@](C)(CCC[C@@]4(C)C(=O)O[C@@H]4O[C@H](CO)[C@@H](O)[C@H](O)[C@H]4O[C@@H]4O[C@H](CO)[C@@H](O)[C@H](O)[C@H]4O)[C@@H]2CC[C@]1(O[C@@H]1O[C@H](CO)[C@@H](O)[C@H](O[C@@H]2O[C@H](CO)[C@@H](O)[C@H](O)[C@H]2O)[C@H]1O[C@@H]1O[C@H](CO)[C@@H](O)[C@H](O)[C@H]1O)C3 [Rebaudioside D] | 1.1% | –
CC(C)=CCc1c(O)cc(O)c2c(=O)c(O[C@@H]3O[C@@H](C)[C@H](O)[C@@H](O)[C@H]3O)c(-c3ccc(O)cc3)oc12 [IKarisoside A] | 14.9% | –
COc1ccc(-c2oc3c(CC=C(C)C)c(O)cc(O)c3c(=O)c2O[C@@H]2O[C@@H](C)[C@H](O)[C@@H](O)[C@H]2O)cc1 [Baohuoside I] | 70.2% | –
